Assay results taken from PubChem BioAssay (NCI).
Several values for one entry are separate records, joined by “and”; a condition that tells them apart may be missing. Equal entries are not always repeated. Compounds without any hit were thinned out: in the full panel of roughly 79,000, 15% have a hit. A structure can be active in one record and inactive in another. Activity calls are given as the source filed them. Cut-off read from the data, not from the text of the source: active = growth inhibition above about 70%; inactive = the rest.

Experiments:
[1] = NCI Yeast Anticancer Drug Screen. Data for the rad52 strain (AID 147);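 note: 0% = growth of vehicle-treated control cultures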; conditions: S. cerevisiae rad52 mutant growth inhibition, stronger effect = higher value
How it was run: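 Vehicle-treated cultures served as the reference for growth inhibition of compound-exposed yeast bearing a DNA repair mutation.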

[2] = NCI Yeast Anticancer Drug Screen. Data for the wt1 strain (AID 149);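 note: 0% = growth of vehicle-treated wt1 cultures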; conditions: S. cerevisiae wt1 strain (SPY 50644) growth inhibition, stronger effect = higher value
How it was run: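 Growth inhibition read against vehicle controls after compound exposure of the wt1 yeast strain.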

[3] = NCI Yeast Anticancer Drug Screen. Data for the rad50 strain (AID 155);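 note: 0% = growth of vehicle-only cultures of the same strain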; conditions: S. cerevisiae rad50 strain growth inhibition, stronger effect = higher value
How it was run: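 Readout: growth inhibition relative to vehicle-treated cultures. Compound exposure was carried out in a genetically defined yeast strain deficient in DNA damage repair.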

[4] = NCI Yeast Anticancer Drug Screen. Data for the mec2-1 strain (AID 157); conditions: S. cerevisiae mec2-1 strain, stronger effect = higher value
How it was run: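 Vehicle-treated cultures served as reference for growth inhibition of compound-exposed mec2-1 yeast.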

[5] = NCI Yeast Anticancer Drug Screen. Data for the rad14 strain (AID 159);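 note: 0% = growth of vehicle-treated control cultures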; conditions: S. cerevisiae rad14 strain growth inhibition, stronger effect = higher value
How it was run: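 Growth inhibition vs vehicle controls; genetically altered yeast strain (DNA damage repair defect) treated with test compounds.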

[6] = NCI Yeast Anticancer Drug Screen. Data for the sgs1 mgt1 strain (AID 161);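 note: 0% = growth of cultures given vehicle only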; conditions: S. cerevisiae sgs1 mgt1 strain, stronger effect = higher value
How it was run: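 Test agents were incubated with a DNA-repair-mutant yeast strain. Growth was then read and compared against vehicle-treated controls.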

[7] = NCI Yeast Anticancer Drug Screen. Data for the CLN2oe strain (AID 163);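 note: 0% = growth of vehicle-only control cultures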; conditions: S. cerevisiae CLN2oe strain, stronger effect = higher value
How it was run: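 Inhibition relative to vehicle-treated yeast is reported. Cells: strain with genetic alteration in cell-cycle control, grown with compound.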

[8] = NCI Yeast Anticancer Drug Screen. Data for the cln2 rad14 strain (AID 165);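 note: 0% = growth equal to vehicle treated cultures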; conditions: S. cerevisiae cln2 rad14 strain, stronger effect = higher value
How it was run: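 Each compound was tested on cln2 rad14 yeast. Inhibition of growth was calculated against vehicle-exposed controls.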

[9] = NCI Yeast Anticancer Drug Screen. Data for the bub3 strain (AID 167); conditions: S. cerevisiae bub3 mutant strain, stronger effect = higher value
How it was run: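 Readout: yeast growth inhibition, expressed relative to vehicle-only wells. The test organism is a mutant strain from a panel with lesions in DNA repair or checkpoint genes.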

[10] = NCI Yeast Anticancer Drug Screen. Data for the mlh1 strain (AID 171);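 note: 0% = growth of vehicle-treated control cultures of the same strain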; conditions: S. cerevisiae mlh1 strain growth inhibition, stronger effect = higher value
How it was run: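 Vehicle-normalised growth inhibition of a repair- or checkpoint-altered yeast strain following compound treatment.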

[11] = NCI Yeast Anticancer Drug Screen. Data for the sgs1 strain (AID 173);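 note: 0% = growth of vehicle-only control cultures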; conditions: S. cerevisiae sgs1 mutant, stronger effect = higher value
How it was run: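 Screen format: yeast with repair or checkpoint alterations, compound exposure, growth read relative to vehicle.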

[12] = NCI Yeast Anticancer Drug Screen. Data for the mlh1 rad18 strain (AID 175); conditions: S. cerevisiae mlh1 rad18 strain growth inhibition, stronger effect = higher value
How it was run: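 Vehicle-treated cultures served as the reference for growth inhibition in a yeast strain carrying DNA damage repair alterations exposed to each compound.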

[13] = NCI Yeast Anticancer Drug Screen. Data for the rad18 strain (AID 177); conditions: S. cerevisiae rad18 mutant growth inhibition, stronger effect = higher value
How it was run: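 Test articles were incubated with altered yeast defective in DNA damage repair. Results are given as inhibition of growth versus vehicle.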

[14] = NCI Yeast Anticancer Drug Screen. Data for the mgt1 strain (AID 153); conditions: S. cerevisiae mgt1 mutant growth inhibition, stronger effect = higher value
How it was run: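 mgt1 strain exposed; growth vs vehicle control recorded as inhibition.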

[15] = NCI Yeast Anticancer Drug Screen. Data for the wt2 strain (AID 169);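 note: 0% = growth of vehicle-treated yeast cultures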; conditions: S. cerevisiae wt2 strain growth inhibition, stronger effect = higher value
How it was run: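 Inhibition of yeast growth was determined after compound treatment, normalised to controls receiving only vehicle.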

[16] = NCI Yeast Anticancer Drug Screen. Data for the rad50EPP+ strain (AID 151);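 note: 0% = growth of vehicle-treated control cultures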; conditions: S. cerevisiae rad50 mutant strain, stronger effect = higher value
How it was run: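 In this screen, rad50EPP+ yeast were exposed to compounds. Growth inhibition was scored against vehicle-treated controls.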

[17] = at 5.0 µM (retest, dose inferred, filed as 0.5)
[18] = at 50.0 µM (retest, dose inferred, filed as 5.0)

Measured: growth inhibition

Cc1ccc(CC2(OCCN(C)C)CCC(C(C)(C)C)CC2)cc1 (stereo unspecified)
inactive: [1]; at 1.2 µM 8% | [1]; at 3.7 µM 3% | [1]; at 11.0 µM 8% | [1]; at 33.0 µM 37% | [2]; at 1.2 µM 9% | [2]; at 3.7 µM 12% | [2]; at 11.0 µM -5% | [2]; at 33.0 µM 9% | [3]; at 1.2 µM -3% | [3]; at 3.7 µM 0% | [3]; [17] 13% and 12% | [3]; at 11.0 µM 7% | [3]; at 33.0 µM 64% | [4]; at 1.2 µM -7% | [4]; at 3.7 µM -11% | [4]; [17] -8% and -7% | [4]; at 11.0 µM -7% | [4]; at 33.0 µM 43% | [5]; at 1.2 µM -7% | [5]; at 3.7 µM -3% | [5]; at 11.0 µM 15% | [6]; [17] -5% and -7% | [7]; at 1.2 µM -23% | [7]; at 3.7 µM -18% | [7]; at 11.0 µM -11% | [7]; at 33.0 µM 42% | [8]; [17] 20% and 10% | [9]; at 1.2 µM -23% | [9]; at 3.7 µM -24% | [9]; [17] 11% and 7% | [9]; at 11.0 µM -11% | [9]; at 33.0 µM 6% | [10]; at 1.2 µM 3% | [10]; at 3.7 µM -1% | [10]; at 11.0 µM 13% | [11]; at 1.2 µM 24% | [11]; at 3.7 µM 26% | [11]; at 11.0 µM 41% | [12]; [17] 9% and 10% | [13]; at 1.2 µM 3% | [13]; at 3.7 µM -14% | [13]; at 11.0 µM -12% | [13]; at 33.0 µM 36%
active: [1]; at 100.0 µM 98% | [2]; at 100.0 µM 99% | [3]; [18] 100% | [3]; at 50.0 µM 98.6% and 98.5% | [3]; at 100.0 µM 98% | [4]; [18] 99% and 93% | [4]; at 50.0 µM 98.5% and 99.3% | [4]; at 100.0 µM 99% | [5]; at 33.0 µM 92% | [5]; at 100.0 µM 98% | [6]; [18] 85% and 91% | [6]; at 50.0 µM 98.7% and 99.4% | [7]; at 100.0 µM 98% | [8]; [18] 89% and 76% | [8]; at 50.0 µM 99.2% and 99.5% | [9]; [18] 99% | [9]; at 50.0 µM 87.5% and 99.2% | [9]; at 100.0 µM 98% | [10]; at 33.0 µM 85% | [10]; at 100.0 µM 98% | [11]; at 33.0 µM 82% | [11]; at 100.0 µM 99% | [12]; [18] 100% and 99% | [12]; at 50.0 µM 99.5% and 99.4% | [13]; at 100.0 µM 98%

O=C(O)c1ccc(N2C(=O)C=CC2=O)cc1
30% (inactive) and 72.7% (active): [3]; at 50.0 µM
inactive: [1]; at 1.2 µM 1% | [1]; at 3.7 µM 7% | [1]; at 11.0 µM 8% | [1]; at 33.0 µM 27% | [2]; at 1.2 µM -3% | [2]; at 3.7 µM -2% | [2]; at 11.0 µM 1% | [2]; at 33.0 µM 10% | [2]; at 100.0 µM 53% | [14]; at 1.2 µM 1% | [14]; at 3.7 µM 1% | [14]; at 11.0 µM 3% | [14]; at 33.0 µM 18% | [14]; at 100.0 µM 62% | [3]; at 1.2 µM 3% | [3]; at 3.7 µM 11% | [3]; [17] -8% and 7% | [3]; at 11.0 µM 14% | [3]; at 33.0 µM 33% | [3]; [18] 44% and 25% | [4]; at 1.2 µM -7% | [4]; at 3.7 µM -4% | [4]; [17] 5% and 7% | [4]; at 11.0 µM 0% | [4]; at 33.0 µM 21% | [4]; [18] 15% and 24% | [4]; at 50.0 µM 17.6% and 32.5% | [4]; at 100.0 µM 56% | [5]; at 1.2 µM -3% | [5]; at 3.7 µM -6% | [5]; at 11.0 µM 3% | [5]; at 33.0 µM 12% | [5]; at 100.0 µM 38% | [6]; [17] 9% and 8% | [6]; [18] 56% and 22% | [6]; at 50.0 µM 11.9% and 59.4% | [7]; at 1.2 µM 1% | [7]; at 3.7 µM 4% | [7]; at 11.0 µM 6% | [7]; at 33.0 µM 18% | [7]; at 100.0 µM 39% | [8]; [17] -35% and 5% | [8]; [18] -2% and 6% | [8]; at 50.0 µM 43.3% and 26.8% | [9]; at 1.2 µM -7% | [9]; at 3.7 µM -23% | [9]; [17] -13% and -1% | [9]; at 11.0 µM -3% | [9]; at 33.0 µM 4% | [9]; [18] 10% and -10% | [9]; at 50.0 µM -2.9% and -0.2% | [9]; at 100.0 µM 39% | [15]; at 1.2 µM -2% | [15]; at 3.7 µM -1% | [15]; at 11.0 µM 5% | [15]; at 33.0 µM 22% | [15]; at 100.0 µM 68% | [10]; at 1.2 µM -2% | [10]; at 3.7 µM 5% | [10]; at 11.0 µM 10% | [10]; at 33.0 µM 25% | [10]; at 100.0 µM 61% | [11]; at 1.2 µM 0% | [11]; at 3.7 µM 4% | [11]; at 11.0 µM 14% | [11]; at 33.0 µM 31% | [11]; at 100.0 µM 67% | [12]; [17] -6% and 4% | [12]; [18] 41% and 20% | [12]; at 50.0 µM 20.1% and 27.3%
active: [1]; at 100.0 µM 74% | [3]; at 100.0 µM 80%

S=C1SCN(C2CCCCC2)CN1C1CCCCC1
active: [16]; at 100.0 µM 88% | [3]; [18] 99% | [4]; [18] 100%
inactive: [1]; at 1.2 µM -21% | [1]; at 3.7 µM -25% | [1]; at 11.0 µM -14% | [1]; at 33.0 µM -1% | [1]; at 100.0 µM 55% | [16]; at 1.2 µM -51% | [16]; at 3.7 µM -36% | [16]; at 11.0 µM -3% | [16]; at 33.0 µM 44% | [14]; at 1.2 µM -72% | [14]; at 3.7 µM -45% | [14]; at 11.0 µM -2% | [14]; at 33.0 µM -23% | [14]; at 100.0 µM 64% | [3]; at 1.2 µM -4% | [3]; at 3.7 µM -8% | [3]; [17] 44% | [3]; at 11.0 µM -1% | [3]; at 33.0 µM 13% | [3]; at 50.0 µM 47.5% | [3]; at 100.0 µM 67% | [4]; at 1.2 µM -65% | [4]; at 3.7 µM -78% | [4]; [17] 56% | [4]; at 11.0 µM -64% | [4]; at 33.0 µM -28% | [4]; at 50.0 µM 63.5%
